# According to PubChem BioAssay (NCATS):
# Inconclusive results are not listed. Where a call stands in place of a potency, no number is given. Activity calls are given as the source filed them. Unless noted, calls come from the whole dose curve; as a rule, active = well fitted curve in the direction sought with a large enough effect; inconclusive = small, poorly fitted or top-dose-only effect, or another doubt; inactive = no such curve, though single readings can be large; an effect the other way counts as inactive or inconclusive.
# Experiments:
# Furin (Homo sapiens) = Furin (Homo sapiens) (UniProt P09958); experiment: Furin counterscreen qHTS for Zika virus inhibitors (AID 1347149); note: nearly all actives have a fitted effect of over 70% in size; note: potency is the fitted concentration of half-maximal effect;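 for activity change, negative = inhibition: purified recombinant full-length human furin enzyme at 5 nM; fluorescence gain from furin cutting a BOC-RVRR-AMC peptide substrate over 15 min; top concentration of the series differs between compounds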
# Sequence of Furin (Homo sapiens) (P09958 whole entry, looked up): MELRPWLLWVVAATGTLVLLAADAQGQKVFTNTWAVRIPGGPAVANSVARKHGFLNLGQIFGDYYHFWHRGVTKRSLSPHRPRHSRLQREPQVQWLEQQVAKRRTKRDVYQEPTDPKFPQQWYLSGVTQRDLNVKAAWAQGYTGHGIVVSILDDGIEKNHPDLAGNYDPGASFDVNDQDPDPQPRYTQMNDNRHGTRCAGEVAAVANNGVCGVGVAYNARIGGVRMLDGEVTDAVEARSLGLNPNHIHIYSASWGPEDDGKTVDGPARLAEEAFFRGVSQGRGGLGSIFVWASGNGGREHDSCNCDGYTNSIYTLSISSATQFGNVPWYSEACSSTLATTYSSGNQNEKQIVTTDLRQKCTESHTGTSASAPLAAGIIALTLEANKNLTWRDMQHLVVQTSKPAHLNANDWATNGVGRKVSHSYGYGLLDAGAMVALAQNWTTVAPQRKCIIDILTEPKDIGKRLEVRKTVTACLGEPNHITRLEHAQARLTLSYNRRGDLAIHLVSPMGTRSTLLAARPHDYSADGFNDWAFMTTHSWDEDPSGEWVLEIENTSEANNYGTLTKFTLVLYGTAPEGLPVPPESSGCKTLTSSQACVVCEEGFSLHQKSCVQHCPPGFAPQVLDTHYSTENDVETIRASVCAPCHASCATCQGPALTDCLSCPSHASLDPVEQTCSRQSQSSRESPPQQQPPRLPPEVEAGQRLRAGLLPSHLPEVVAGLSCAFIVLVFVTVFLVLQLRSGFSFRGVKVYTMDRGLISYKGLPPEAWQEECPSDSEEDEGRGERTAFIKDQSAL
# How it was run: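 Fluorogenic cleavage of BOC-RVRR-AMC (2 microM final, Km ~15 µM) was monitored (ex 340, em 450 nm) at 37C after 15 min RT preincubation of 5 nM furin with compounds in HEPES pH 7.0 buffer with CaCl2 and Triton X-100. Percent inhibition was fitted to a 4-parameter Hill curve.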
# [1] = Tertiary RLuc qRT-PCR qHTS assay for Zika virus inhibitors (AID 1347169); note: nearly all actives have a fitted effect of over 55% in size; note: potency is the fitted concentration of half-maximal effect; for activity change, negative = inhibition: top concentration of the series differs between compounds
# How it was run: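 Vero cells (1,000 per well) plated overnight at 37 degrees C, treated with compound in DMSO, then infected with recombinant ZIKV-RLuc (Cambodian) at MOI 1-2 for 48-72 hrs. Live-cell Renilla luciferase substrate added; luminescence read after 1-1.5 hrs.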
# [2] = target: Tumor susceptibility gene 101 protein (Homo sapiens) (UniProt Q99816); experiment: qHTS Assay for Iinhibitors of HIV-1 Budding by Blocking the Interaction of PTAP/TSG101: Hit Validation (AID 651600); note: nearly all actives have a fitted effect of over 70% in size
# Sequence of Tumor susceptibility gene 101 protein (Homo sapiens) (Q99816 whole entry, looked up, the tested form may be a part): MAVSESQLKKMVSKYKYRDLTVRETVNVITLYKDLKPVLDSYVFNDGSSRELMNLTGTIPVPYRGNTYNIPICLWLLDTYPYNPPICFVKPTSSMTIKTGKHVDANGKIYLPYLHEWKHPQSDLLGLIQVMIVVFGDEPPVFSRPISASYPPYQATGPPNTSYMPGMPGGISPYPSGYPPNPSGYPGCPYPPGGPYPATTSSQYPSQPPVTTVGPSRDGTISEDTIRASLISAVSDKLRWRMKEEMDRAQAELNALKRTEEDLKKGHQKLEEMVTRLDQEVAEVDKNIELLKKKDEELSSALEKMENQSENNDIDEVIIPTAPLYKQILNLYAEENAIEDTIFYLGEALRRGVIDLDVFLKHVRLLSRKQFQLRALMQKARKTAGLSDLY
# How it was run: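 Fluorescence polarization binding assay: Tsg101 binding domain (10 uM final) pre-dispensed with compounds, then FITC-labeled PTAP-motif peptide (50 nM final) added; 20 min at r.t. in HEPES pH 7.5 buffer with NaCl, Tween 20, EDTA, TCEP.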
# [3] = tested on: Zika virus NS2B-NS3 protease (linked construct); experiment: 384 well plate NINDS Rhodamine confirmatory qHTS for Zika virus inhibitors (AID 1347164);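 note: fluorescence from protease cleavage of Ac-LKRR-rhodamine 110 substrate; nearly all actives have a fitted effect of over 65% in size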; note: potency is the fitted concentration of half-maximal effect; for activity change, negative = inhibition: top concentration of the series differs between compounds
# How it was run: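 Linked protease at a final 5 nM, 30 nM or 60 nM was preincubated ~15 min with compounds, then given 10 microM Ac-LKRR-Rhodamine 110. Fluorescence (ex 485/em 538 nm) after 25 min in the dark at room temperature.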
# [4] = tested on: Zika virus NS2B-NS3 protease (linked); experiment: 384 well plate NINDS AMC confirmatory qHTS for Zika virus inhibitors (AID 1347163); note: nearly all actives have a fitted effect of over 50% in size; note: potency is the fitted concentration of half-maximal effect;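 for activity change, negative = inhibition: fluorescence of AMC released from Ac-VKTGKR-AMC peptide cleaved by the protease; top concentration of the series differs between compounds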
# How it was run: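 Linked protease 5/30/60 nM final; cpds up to 1 mM final, ~15 min preinc. Substrate Ac-VKTGKR-AMC 30 microM final. RT, dark, 25 min; FI ex 355/em 460; normalized to no-enzyme/no-inhibitor ctrls.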
# [5] = Confirmation and Secondary Assay for Modulators of Hemoglobin Beta Chain Splicing at IVS2 705 locus (AID 930);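 note: HeLa cells stably expressing the EGFP-705 splicing reporter; GFP fluorescence per well restored by corrected splicing of the IVS2-705 intron in EGFP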
# How it was run: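 First, HeLa EGFP-705 cells are seeded at 500/well in Optimem with 2% FCS and left overnight. Next, compound or DMSO is added for 2 days. Finally wells are laser-scanned and total peak GFP intensity scored.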
# [6] = qHTS Assay for Lipid Storage Modulators (AID 1519; calls by dose curve; note: potency is the fitted concentration of half-maximal effect); conditions: Drosophila S3 cells, BODIPY lipid droplet/cell ratio, laser cytometry, cells loaded with oleic acid
# How it was run: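 Cells seeded at 5,000 per well were treated with compounds over a concentration series and loaded with oleic acid (400 uM, as added). Lipid droplet fluorescence (488 nm excitation, 500-530 nm channel) was read by laser-scanning cytometry and normalized to 20 uM Triacsin C.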
# [7] = tested on: Zika virus NS2B-NS3 protease (linked construct); experiment: Confirmatory screen NINDS AMC qHTS for Zika virus inhibitors (AID 1347152); note: potency is the fitted concentration of half-maximal effect; nearly all actives have a fitted effect of over 70% in size
# How it was run: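 Purified NS2B-NS3 protease with NS2B hydrophilic domain linked to NS3 protease domain by flexible linker, 1 nM final in 10 mM Tris-HCl pH 8.0, 0.01% Tween 20. Compounds preincubated 15 min, room temperature; Bz-Nle-KRR-AMC 10 microM (Km 18.3 µM); 15-min fluorescence change, 4-parameter Hill fit.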
# [8] = tested on: Zika virus NS2B-NS3 protease (unlinked complex); experiment: Confirmatory screen GU AMC qHTS for Zika virus inhibitors (AID 1347153);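 note: enzyme at 25 nM with substrate at 10 µM below its Km of 18.3 µM; potency is the fitted concentration of half-maximal effect; nearly all actives have a fitted effect of over 70% in size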
# How it was run: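 Compounds were preincubated 15 min at room temperature with 25 nM noncovalent NS2B-NS3 protease at pH 8.0; AMC substrate added at 10 microM and 15-min fluorescence gain (340/450 nm) converted to percent inhibition, fitted 4-parameter.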
# [9] = Confirmatory screen NINDS Rhodamine qHTS for Zika virus inhibitors (AID 1347161); note: nearly all actives have a fitted effect of over 60% in size; note: potency is the fitted concentration of half-maximal effect;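 for activity change, negative = inhibition: purified Zika NS2B-NS3 protease with linked NS2B cofactor domain and Rhodamine110 peptide substrate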
# How it was run: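 Rhodamine110-peptide cleavage (1.5 µM substrate) by 25 nM linked NS2B-NS3 enzyme at pH 8.0 (Tris, Tween 20), after 15 min RT preincubation with compounds; 15-min fluorescence change normalized to controls and Hill-fitted.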
# [10] = Vero cells viability qHTS for Zika virus inhibitors (AID 1347167)
# How it was run: (§1)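 Counter-screen for cytotoxicity of hits from NS2B-NS3 protease qHTS. Overnight-attached cells (2.5 x 10^5 cells/mL, DMEM/4% FBS) were dosed in titration, incubated 24 to 48 hours, then assayed by CellTiter Glo.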
# [11] = HepG2 cells viability qHTS for Zika virus inhibitors (AID 1347168)
# How it was run: as §1
# [12] = Primary qHTS for small molecule stabilizers of the endoplasmic reticulum resident proteome: Secreted ER Calcium Modulated Protein (SERCaMP) assay (AID 1508630)
# How it was run: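 GLuc-SERCaMP-expressing SH-SY5Y cells, pretreated 16 h with compound, are challenged with thapsigargin to empty ER calcium stores; after 4 h, coelenterazine is added directly to the medium and luminescence is imaged.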
# [13] = target: Cytochrome P450 2D6 (Homo sapiens) (UniProt P10635); experiment: Cytochrome P450 family 2 subfamily D member 6 (CYP2D6) small molecule antagonists: luciferase biochemical (cell-free) qHTS assay (AID 1645840; active = well fitted curve in the direction sought with a large enough effect in the repeat runs; an effect the other way counts as inactive or inconclusive; note: potency is the fitted concentration of half-maximal effect; nearly all actives have a fitted effect of over 55% in size)
# Sequence of Cytochrome P450 2D6 (Homo sapiens) (P10635 whole entry, looked up): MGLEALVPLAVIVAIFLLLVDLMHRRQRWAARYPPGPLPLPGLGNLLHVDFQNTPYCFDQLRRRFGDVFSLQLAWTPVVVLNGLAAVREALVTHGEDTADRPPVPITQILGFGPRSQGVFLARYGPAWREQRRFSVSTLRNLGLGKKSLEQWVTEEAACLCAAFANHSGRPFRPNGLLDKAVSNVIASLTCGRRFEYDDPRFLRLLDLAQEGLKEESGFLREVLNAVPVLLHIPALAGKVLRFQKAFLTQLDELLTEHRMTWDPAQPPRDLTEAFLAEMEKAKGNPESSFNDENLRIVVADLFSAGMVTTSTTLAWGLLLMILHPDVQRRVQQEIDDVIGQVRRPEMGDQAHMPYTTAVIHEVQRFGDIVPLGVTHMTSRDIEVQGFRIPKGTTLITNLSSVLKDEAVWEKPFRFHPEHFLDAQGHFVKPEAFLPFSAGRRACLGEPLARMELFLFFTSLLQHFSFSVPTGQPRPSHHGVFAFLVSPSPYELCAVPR
# How it was run: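 P450-Glo luminescent screen: recombinant CYP2D6 enzyme–proluciferin substrate mix preincubated with compound 10 min at room temperature, then NADPH regeneration added for 1 h at room temperature. Detection reagent added for 20 min; luciferin light read as relative luminescence units.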
# [14] = target: Cytochrome P450 2C9 (Homo sapiens) (UniProt P11712); experiment: Cytochrome P450 family 2 subfamily C member 9 (CYP2C9) small molecule antagonists: luciferase biochemical (cell-free) qHTS assay (AID 1645842; active = well fitted curve in the direction sought with a large enough effect in the repeat runs; an effect the other way counts as inactive or inconclusive; note: potency is the fitted concentration of half-maximal effect; nearly all actives have a fitted effect of over 55% in size)
# Sequence of Cytochrome P450 2C9 (Homo sapiens) (P11712 whole entry, looked up): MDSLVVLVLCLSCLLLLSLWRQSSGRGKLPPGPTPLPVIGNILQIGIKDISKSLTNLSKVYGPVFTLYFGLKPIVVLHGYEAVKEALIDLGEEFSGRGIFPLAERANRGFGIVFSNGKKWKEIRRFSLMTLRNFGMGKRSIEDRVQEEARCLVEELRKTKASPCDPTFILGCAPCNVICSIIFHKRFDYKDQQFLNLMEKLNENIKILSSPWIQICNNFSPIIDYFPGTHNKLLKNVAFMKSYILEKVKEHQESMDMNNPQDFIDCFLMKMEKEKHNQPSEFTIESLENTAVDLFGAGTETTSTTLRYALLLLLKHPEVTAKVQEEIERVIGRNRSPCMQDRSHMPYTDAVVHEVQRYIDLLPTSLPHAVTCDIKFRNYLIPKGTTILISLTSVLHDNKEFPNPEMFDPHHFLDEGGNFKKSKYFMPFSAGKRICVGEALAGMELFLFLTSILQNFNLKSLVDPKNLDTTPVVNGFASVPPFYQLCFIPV
# How it was run: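 Luminescence, after 20 min with luciferin detection reagent, reflected CYP2C9 turnover during a 1 h NADPH-driven reaction at 37C. Enzyme-substrate mix contained 0.4% bovine serum albumin and was preincubated with compound 10 min at room temperature.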
# [15] = target: Rap guanine nucleotide exchange factor 3 (Homo sapiens) (UniProt O95398); experiment: Confirmatory qHTS for agonist of cAMP-regulated guanine nucleotide exchange factor 3 (EPAC1) (AID 1645881);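 note: EPAC1 catalysed release of BODIPY-GDP from Rap1B seen as fluorescence loss; nearly all actives have a fitted effect of over 75% in size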
# Sequence of Rap guanine nucleotide exchange factor 3 (Homo sapiens) (O95398 whole entry, looked up): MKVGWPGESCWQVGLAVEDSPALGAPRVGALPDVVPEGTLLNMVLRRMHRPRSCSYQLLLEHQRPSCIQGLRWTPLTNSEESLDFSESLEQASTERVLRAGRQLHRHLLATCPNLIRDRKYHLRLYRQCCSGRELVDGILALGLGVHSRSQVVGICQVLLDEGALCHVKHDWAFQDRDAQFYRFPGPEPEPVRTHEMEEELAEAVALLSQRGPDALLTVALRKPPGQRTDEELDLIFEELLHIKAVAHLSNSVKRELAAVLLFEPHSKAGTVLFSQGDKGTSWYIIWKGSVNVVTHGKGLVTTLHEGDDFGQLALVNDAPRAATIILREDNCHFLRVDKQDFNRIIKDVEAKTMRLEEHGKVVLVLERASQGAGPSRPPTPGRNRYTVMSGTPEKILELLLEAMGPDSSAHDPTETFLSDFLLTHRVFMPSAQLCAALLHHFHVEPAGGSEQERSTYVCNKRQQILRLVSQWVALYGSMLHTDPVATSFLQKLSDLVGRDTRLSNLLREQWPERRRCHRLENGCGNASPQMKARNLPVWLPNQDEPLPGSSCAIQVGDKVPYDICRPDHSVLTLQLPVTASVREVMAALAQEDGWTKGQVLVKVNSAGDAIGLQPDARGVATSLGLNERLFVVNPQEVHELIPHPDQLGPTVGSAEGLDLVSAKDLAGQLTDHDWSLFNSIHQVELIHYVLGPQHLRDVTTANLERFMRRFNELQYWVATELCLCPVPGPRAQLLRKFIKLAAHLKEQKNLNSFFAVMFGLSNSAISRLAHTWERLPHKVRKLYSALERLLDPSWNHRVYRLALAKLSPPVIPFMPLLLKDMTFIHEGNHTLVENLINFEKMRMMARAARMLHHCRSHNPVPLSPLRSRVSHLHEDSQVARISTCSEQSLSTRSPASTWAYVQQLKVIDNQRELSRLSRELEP
# [16] = target: Rap guanine nucleotide exchange factor 4 (Homo sapiens) (UniProt Q8WZA2); experiment: Confirmatory qHTS for agonist of cAMP-regulated guanine nucleotide exchange factor 4 (EPAC2) (AID 1645884);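 note: nucleotide exchange releases bodipy-GDP from Rap1 and this lowers its fluorescence; nearly all actives have a fitted effect of over 65% in size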
# Sequence of Rap guanine nucleotide exchange factor 4 (Homo sapiens) (Q8WZA2 whole entry, looked up): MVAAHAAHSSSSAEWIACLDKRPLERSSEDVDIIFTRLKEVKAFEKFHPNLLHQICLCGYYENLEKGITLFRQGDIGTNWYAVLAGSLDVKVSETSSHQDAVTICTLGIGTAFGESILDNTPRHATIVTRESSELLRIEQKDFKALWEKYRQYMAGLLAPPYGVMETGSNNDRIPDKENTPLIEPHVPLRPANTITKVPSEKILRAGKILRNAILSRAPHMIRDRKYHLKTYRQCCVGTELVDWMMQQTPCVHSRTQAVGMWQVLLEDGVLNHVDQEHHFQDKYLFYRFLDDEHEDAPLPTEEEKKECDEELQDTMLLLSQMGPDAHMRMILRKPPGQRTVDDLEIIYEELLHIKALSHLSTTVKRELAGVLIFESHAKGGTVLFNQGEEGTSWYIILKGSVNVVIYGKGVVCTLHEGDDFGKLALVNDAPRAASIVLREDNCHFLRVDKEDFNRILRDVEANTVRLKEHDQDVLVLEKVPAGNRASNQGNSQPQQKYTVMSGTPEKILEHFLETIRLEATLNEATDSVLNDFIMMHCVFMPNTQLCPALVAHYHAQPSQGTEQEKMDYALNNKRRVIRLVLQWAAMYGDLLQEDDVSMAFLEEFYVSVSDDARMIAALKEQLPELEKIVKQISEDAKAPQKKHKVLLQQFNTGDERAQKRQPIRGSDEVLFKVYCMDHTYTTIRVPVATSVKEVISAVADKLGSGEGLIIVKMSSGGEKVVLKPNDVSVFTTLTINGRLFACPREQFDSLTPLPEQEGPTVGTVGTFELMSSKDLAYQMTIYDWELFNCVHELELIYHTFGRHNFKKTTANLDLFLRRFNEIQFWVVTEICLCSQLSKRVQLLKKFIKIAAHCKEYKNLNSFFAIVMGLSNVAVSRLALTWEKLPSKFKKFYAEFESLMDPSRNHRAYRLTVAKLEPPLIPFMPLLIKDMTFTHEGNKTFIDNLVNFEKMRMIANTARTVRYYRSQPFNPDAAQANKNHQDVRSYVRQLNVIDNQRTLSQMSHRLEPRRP
# [17] = target: Glutathione peroxidase 1 (Homo sapiens) (UniProt P07203); experiment: Primary qHTS Assay for Inhibitors of Recombinant Selenoprotein Glutathione Peroxidase 1 (GPX1) (AID 1845191); note: nearly all actives have a fitted effect of over 65% in size
# Sequence of Glutathione peroxidase 1 (Homo sapiens) (P07203 whole entry, looked up): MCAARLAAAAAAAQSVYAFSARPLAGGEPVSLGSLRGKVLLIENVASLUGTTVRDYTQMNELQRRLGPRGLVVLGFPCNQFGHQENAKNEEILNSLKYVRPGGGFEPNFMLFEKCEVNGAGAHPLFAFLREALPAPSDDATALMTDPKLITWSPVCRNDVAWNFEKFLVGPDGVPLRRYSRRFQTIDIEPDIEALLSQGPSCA
# How it was run: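 Recombinant GPX1 (10 nM final) was preincubated with compound for 30 min at room temperature, then reacted with 1 mM GSH, 0.5 mM CHP, 0.5 mM NADPH and 100 nM glutathione reductase; NADPH fluorescence (340/450 nm) was read at 0 and 15 min.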
# [18] = target: Phospholipid hydroperoxide glutathione peroxidase GPX4 (Homo sapiens) (UniProt P36969); experiment: Primary qHTS Assay for Inhibitors of Recombinant Selenoprotein Glutathione Peroxidase 4 (GPX4) (AID 1845192); conditions: outcome: dose series up to 50 µM unless noted; note: potency is the fitted concentration of half-maximal effect; nearly all actives have a fitted effect of over 65% in size
# Sequence of Phospholipid hydroperoxide glutathione peroxidase GPX4 (Homo sapiens) (P36969 whole entry, looked up): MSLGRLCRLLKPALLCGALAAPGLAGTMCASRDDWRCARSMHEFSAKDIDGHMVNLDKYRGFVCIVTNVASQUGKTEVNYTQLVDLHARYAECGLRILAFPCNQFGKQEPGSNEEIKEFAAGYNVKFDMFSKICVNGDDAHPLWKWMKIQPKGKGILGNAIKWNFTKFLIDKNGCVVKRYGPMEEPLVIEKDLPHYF
# How it was run: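 GR-coupled readout: 100 nM GR, 1 mM GSH, 0.5 mM NADPH; NADPH fluorescence (ex 340/em 450 nm) read at t=0 and after 15 min RT. GPX4 200 nM, preincubated 30 min with compound; substrate 0.5 mM CHP.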
# [19] = target: Cytochrome P450 3A4 (Homo sapiens) (UniProt P08684); experiment: qHTS Assay for Inhibitors and Substrates of Cytochrome P450 3A4 (AID 884); note: potency is the fitted concentration of half-maximal effect; nearly all actives have a fitted effect of over 50% in size
# Sequence of Cytochrome P450 3A4 (Homo sapiens) (P08684 whole entry, looked up): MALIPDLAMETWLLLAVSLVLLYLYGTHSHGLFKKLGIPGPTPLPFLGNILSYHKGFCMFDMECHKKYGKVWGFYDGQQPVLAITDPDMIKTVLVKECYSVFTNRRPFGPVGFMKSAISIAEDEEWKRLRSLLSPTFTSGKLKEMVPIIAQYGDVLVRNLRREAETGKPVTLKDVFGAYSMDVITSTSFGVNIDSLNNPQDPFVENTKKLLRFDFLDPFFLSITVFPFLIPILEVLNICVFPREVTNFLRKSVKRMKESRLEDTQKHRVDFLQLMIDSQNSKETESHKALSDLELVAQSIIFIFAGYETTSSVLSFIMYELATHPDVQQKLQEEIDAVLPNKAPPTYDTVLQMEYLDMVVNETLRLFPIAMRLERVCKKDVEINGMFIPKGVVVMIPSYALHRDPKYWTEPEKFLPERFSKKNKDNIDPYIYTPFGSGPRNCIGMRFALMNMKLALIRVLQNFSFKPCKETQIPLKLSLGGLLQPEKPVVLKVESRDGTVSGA
# How it was run: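 20 nM human CYP3A4 with 25 uM Luciferin-PPXE (at KM) in 200 mM KPO4, preincubated 10 min with compound; NADPH regeneration started a 60 min RT reaction. Luciferin detected by luminescence, normalized to 57 uM ketoconazole as full inhibition.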
# [20] = target: Cytochrome P450 3A4 (Homo sapiens) (UniProt P08684); experiment: qHTS Assay for Activators of Cytochrome P450 3A4 (AID 885); note: nearly all actives have a fitted effect of over 65% in size
# How it was run: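 Signal was normalized against complete inhibition by 57 uM ketoconazole. The reaction used 20nM CYP3A4 with 25uM Luciferin-PPXE, 10-min compound preincubation and a 60-min NADPH-supported step at RT.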
# [21] = Confirmation and Secondary Assay for Modulators of Hemoglobin Beta Chain Splicing at IVS2 654 locus (AID 910);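 note: per-well total GFP intensity by laser scanning cytometry after 2-day treatment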
# How it was run: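 HeLa cells stably carrying EGFP interrupted by mutant beta-globin IVS2-654 intron (CMV-driven) were treated with compound for 2 days at 37C; corrected splicing was scored as total peak GFP intensity per well (488 nm excitation, 500-520 nm emission).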
# [22] = measured here: cell count channel max response
# [23] = measured here: lipid channel max response
smiles,measurement,setting,value
COc1ccc(C(=O)Nc2ccc(C(=O)OCc3cc(=O)n4nc(C5CC5)sc4n3)cc2)cc1,Potency,Furin (Homo sapiens),13.2 µM (active)
same,Potency,[1],inactive
CCOC(=O)c1ccc(NC(=O)CSc2nc(-c3cccs3)cc(C(F)(F)F)c2C#N)cc1,outcome,[2],inactive
same,Potency,Furin (Homo sapiens),inactive
same,Potency,[1],inactive
Cc1ccc(OCC(=O)Nc2ccc(C(=O)OCc3cc(=O)n4nc(C5CC5)sc4n3)cc2)cc1,Potency,Furin (Homo sapiens),inactive
same,Potency,[1],inactive
COc1ccccc1C(=O)Nc1ccc(C(=O)OCc2cc(=O)n3c4c(sc3n2)CCCC4)cc1,Potency,Furin (Homo sapiens),7.44 µM (active)
same,Potency,[1],inactive
O=C(COc1ccccc1C(=O)OCC(=O)Nc1cccc2ccccc12)Nc1ccc(Br)cc1,Potency,Furin (Homo sapiens),inactive
same,Potency,[3],inactive
same,Potency,[1],inactive
O=C(O)COc1ccccc1C1Nc2ccccc2-c2nnc(SCc3ccc(Cl)cc3)nc2O1 (configuration not stated),Potency,Furin (Homo sapiens),inactive
same,Potency,[4],316 µM (active)
same,Potency,[3],224 µM (active)
same,Potency,[1],inactive
CCOc1nc2cccc(C(=O)OC(C)OC(=O)OC3CCCCC3)c2n1Cc1ccc(-c2ccccc2-c2nn[nH]n2)cc1 (configuration not stated),outcome,[5],inactive
same,Potency,[6],7.94 µM (active)
same,max response,[6]; [22],-28.3%
same,max response,[6]; [23],-78.8%
same,Potency,[7],12.1 µM (active)
same,Potency,[8],17.1 µM (active)
same,Potency,[9],1.24 µM (active)
same,Potency,[3],12.6 µM (active)
same,Potency,[10],inactive
same,Potency,[11],inactive
same,Potency,[1],14.7 µM (active)
same,Potency,[12],inactive
same,Potency,[13],13.5 µM (active)
same,Potency,[14],4.77 µM (active)
same,outcome,[15],inactive
same,outcome,[16],inactive
same,Potency,[17],inactive
same,Potency,[18],7.94 µM (active)
Cc1cccc(OCC(=O)Nc2ccc(C(=O)OCc3cc(=O)n4nc(C5CC5)sc4n3)cc2)c1,Potency,Furin (Homo sapiens),inactive
same,Potency,[1],inactive
O=C(O)COc1ccc(-c2nccc3c2C(=O)N(Cc2cccc(C(F)(F)F)c2)CC(COc2ccc4cnccc4c2)O3)cc1 (configuration not stated),Potency,Furin (Homo sapiens),62.2 µM (active)
same,Potency,[3],35.5 µM (active)
same,Potency,[1],inactive
CCOC(=O)c1ccc(NC(=O)CSc2nc(-c3ccc(F)cc3)cc(C(F)(F)F)c2C#N)cc1,Potency,Furin (Homo sapiens),inactive
same,Potency,[4],inactive
same,Potency,[3],inactive
O=C1C=CC(=O)c2c(O)c(Cl)c(Cl)c(O)c21,Potency,[19],31.6 µM (active)
same,Potency,[20],inactive
same,outcome,[21],inactive
same,outcome,[5],inactive
same,"activity change, negative = inhibition",[6]; at 57.5 µM (top of the series),5.17% (inactive)
same,max response,[6]; [22],0.303%
same,max response,[6]; [23],7.95%
same,Potency,Furin (Homo sapiens),inactive
same,Potency,[1],inactive
O=C(O)COc1ccc(-c2nccc3c2C(=O)N(Cc2cccc(C(F)(F)F)c2)CC(COc2ccccc2)O3)cc1 (configuration not stated),Potency,Furin (Homo sapiens),inactive
same,Potency,[3],39.8 µM (active)
same,Potency,[1],inactive
Cc1cccc(C(=O)Nc2ccc(C(=O)OCc3cc(=O)n4c5c(sc4n3)CCCC5)cc2)c1,Potency,Furin (Homo sapiens),46.9 µM (active)
same,Potency,[9],inactive
same,Potency,[1],inactive
